Source: PubChem (several laboratories)
Neddyl block – inhibitors of human cullin neddylation; TR-FRET cullin neddylation, biochemical; inhibition, % at 25 µM; 360,000 tested, 0.58% active; P61081+Q13564; in the data active = inhibition above about 36%
Target sequence (P61081 whole entry, looked up): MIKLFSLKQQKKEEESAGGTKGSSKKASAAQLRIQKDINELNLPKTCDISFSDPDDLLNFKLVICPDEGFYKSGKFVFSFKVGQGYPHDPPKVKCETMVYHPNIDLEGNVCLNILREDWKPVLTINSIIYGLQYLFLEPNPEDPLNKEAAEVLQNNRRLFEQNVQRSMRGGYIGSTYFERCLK
Target sequence (Q13564 whole entry, looked up): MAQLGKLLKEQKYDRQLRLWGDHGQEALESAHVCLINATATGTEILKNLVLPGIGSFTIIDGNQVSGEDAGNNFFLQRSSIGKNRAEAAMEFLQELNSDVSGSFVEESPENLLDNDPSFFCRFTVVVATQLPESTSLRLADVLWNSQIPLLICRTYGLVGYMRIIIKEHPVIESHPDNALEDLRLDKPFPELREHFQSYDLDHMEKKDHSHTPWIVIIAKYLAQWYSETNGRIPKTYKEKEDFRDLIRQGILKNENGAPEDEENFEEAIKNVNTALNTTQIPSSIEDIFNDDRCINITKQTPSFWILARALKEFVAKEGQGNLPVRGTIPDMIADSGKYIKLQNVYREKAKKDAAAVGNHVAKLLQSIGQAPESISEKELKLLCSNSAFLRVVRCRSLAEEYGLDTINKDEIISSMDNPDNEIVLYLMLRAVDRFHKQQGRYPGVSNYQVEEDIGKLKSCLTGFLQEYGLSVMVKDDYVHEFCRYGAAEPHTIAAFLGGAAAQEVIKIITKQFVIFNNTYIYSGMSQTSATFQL
A1 inh – inhibitors of the anti-apoptotic protein A1, read as caspase activation; caspase activation, % (test concentration not listed); MEF A1-2A-BIM cells, Caspase-Glo 3/7 luminescence, 3 h; percent of clofoctol response, vehicle zero; 330,000 tested, 0.066% active;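 active = over half of replicate activation scores above 10%, or exactly half above 10 with the replicate mean above 10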
dFosB act – activators of mouse delta FosB homodimer; P13346; purified delta FosB, TAMRA-CDK5 oligo fluorescence polarization; percent of positive-control signal above neutral wells; activation, % at 25 µM; 340,000 tested, 0.99% active;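 active = mean activation above about 17%, with every replicate also reaching it, limit read from the data, passing the limit was not always enough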
INS-1E GSIS act – GLuc luminescence reporter in INS-1E cells, primary screen for activators of glucose-dependent secretion of insulin. AID 743287. activation, % at 16.6 µM. 370,000 tested, 0.61% active. INS-1E GLuc reporter insulin secretion, 2-3 h;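 active = lowest replicate activation of at least 40%, so every replicate reaches that level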;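 note: 0% = median of neutral control wells and 100% = median of IBMX positive control wells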
Vif inh – HIV Vif inhibition; 340,000 tested, 0.35% active; inhibition, % at 7.49 µM; HEK293T cells, Vif self-association by quenched fluorescence, imaging, 24 h; in the data active = inhibition above about 50%, passing the limit was not always enough
Active calls of the source: *; x = no result given. Shown are actives, neighbours in structure and some others; about 1.9% of the full set was active somewhere.

SMILES	Neddyl block	A1 inh	dFosB act	INS-1E GSIS act	Vif inh
COc1ccccc1-c1nc(S(=O)(=O)c2ccc(Cl)cc2)c(N(C)C)o1	3	1	-2	13	53*
C[C@H]1CN([C@@H](C)CO)C(=O)c2cc(NC(=O)Nc3ccc(F)cc3)ccc2O[C@H]1CN(C)C(=O)Nc1ccc2c(c1)OCO2	x	x	x	1	x
Nc1nc(N)c(-c2cccc(C(F)(F)F)c2)c(Cc2cccc(C(F)(F)F)c2)n1	3	x	16*	x	-25
COc1cc([N+](=O)[O-])ccc1-c1ccc(/C=N\n2cnnc2)o1	-35	0	15	-6	177*
CSc1ccc2nnc(-c3cccc(F)c3)n2n1	14	x	-21	53*	x
CCOC(=O)c1c(C)[nH]c(C(=O)OCc2ccccc2)c1C	-31	-2	-16	11	-11
COc1cc2c(cc1OC)C(Cc1ccc(O)cc1)NCC2 (stereo unspecified)	11	0	7	70*	-1
C/C=C/c1ccc(OCCNCc2ccccc2)c(OC)c1	2	0	-5	7	70*
O=C(O)C[C@@H]1C[C@@H]2c3cc(NC(=O)C4CCOCC4)ccc3O[C@@H]2[C@@H](CO)O1	x	x	x	-4	x
O=C1C=CC(=O)c2c(O)c(N3CCN(CCO)CC3)c(Cl)c(O)c21	-11	x	-6	-35	127*
CCN(CC)CCN(C(=O)CCS(=O)(=O)c1ccccc1)c1nc2cc(OC)c(OC)cc2s1	0	0	-5	1	-6
O=C(Nc1cccnc1)c1cccc(S(=O)(=O)N2CCc3ccccc32)c1	-2	1	-11	-24	-4
COc1ccc(CO/N=C/c2c(C)[nH]c(=O)[nH]c2=O)cc1	-3	0	-16	44*	-2
CC(=O)Nc1ccccc1-c1nnn(CC(=O)Nc2ccc3c(c2)OCCO3)n1	2	1	0	-12	-11
CCC1(C)Cc2c(C#N)c(SC)nc(N3CCOCC3)c2CO1 (stereo unspecified)	1	-1	x	x	53*
Cc1nn(C)cc1NC(=O)C[C@@H]1CC[C@@H]2[C@H](COc3ccc(NC(=O)C(C)C)cc3C(=O)N2C)O1	x	x	x	12	x
C[C@H]1CN([C@@H](C)CO)C(=O)c2cccc(NS(=O)(=O)c3cn(C)cn3)c2O[C@H]1CN(C)S(=O)(=O)c1ccc(Cl)cc1	x	x	x	14	x
Cc1noc(C)c1NC(=O)N(C)C[C@@H]1Oc2ccc(NC(=O)C3CC3)cc2CC(=O)N([C@H](C)CO)C[C@H]1C	x	x	x	8	x
CC(=O)N(C)C[C@@H]1Oc2ncc(C3=CCCC3)cc2C(=O)N([C@H](C)CO)C[C@H]1C	x	x	x	6	x
O=C(Nc1ccc(S(=O)(=O)Nc2ncccn2)cc1)C1CC(=O)N(c2ccc(Cl)cc2)C1 (stereo unspecified)	0	0	-4	0	56*
Cc1cccc2sc(N(CCCN(C)C)C(=O)c3ccc(S(=O)(=O)N4CCc5ccccc5C4)cc3)nc12	12	2	62*	-5	-2
CO[C@@H]1CN(C)C(=O)c2cc(NS(=O)(=O)c3ccccc3C)ccc2OC[C@H](C)NC[C@@H]1C	x	x	x	2	x
C=CC[n+]1ccn(-c2nc3ccccc3nc2[N-]S(=O)(=O)c2cccs2)c1	46*	0	-4	7	-11
Cc1oc(-c2ccc(Cl)cc2)nc1CN1CCC(C(=O)NCc2cccnc2)CC1	-3	0	0	x	87*
O=C(CCCn1c(=S)[nH]c2cc3c(cc2c1=O)OCO3)N1CCN(c2ccccc2F)CC1	-34	0	-1	x	3
SMILES	Neddyl block	A1 inh	dFosB act	INS-1E GSIS act	Vif inh
CCOc1cccc2cc(C(=O)Nc3ccccc3-c3ccccc3)c(=O)oc12	8	0	-4	x	-3
O=C(NC1CCCC1)C(c1cccs1)N(C(=O)c1ccco1)c1ccc2c(c1)OCO2 (stereo unspecified)	1	1	-4	x	-8
COc1ccc(CN(C(=O)/C=C/C(=O)c2ccc(OC)cc2O)C(C(=O)NC2CCCCC2)c2ccncc2)cc1 (stereo unspecified)	11	0	-16	-32	-3
COc1ccc(CCNC(=O)CSc2nccc(=O)[nH]2)cc1OC	6	0	4	14	7
O=C(c1cc(Br)ccc1Cl)N1CCN(c2ccc(N3CCOCC3)nn2)CC1	60*	0	3	2	-7
C=CCc1ccc(OCCOc2ccc(/C=N/n3cnnc3)cc2OCC)c(OC)c1	5	-1	4	61*	-7
COC(=O)N1CCCCC1c1cc(C(=O)NCc2ccc(Cl)c(Cl)c2)no1 (stereo unspecified)	8	x	x	73*	-8
CCN(CC)CCN(C(=O)c1ccc2ccccc2c1)c1nc2cc3c(cc2s1)OCO3	5	0	53*	-37	10
COc1ccccc1NS(=O)(=O)c1ccc(Cl)c(NC(=O)c2sc3cc(Cl)ccc3c2Cl)c1	5	0	6	16	3
